From PubChem
B2AR ag: activates human beta-2 adrenergic receptor causing internalization. P07550. Am2.2-beta2AR cells, FAP receptor internalization, flow cytometry. response, % (test concentration not listed). 340,000 tested, 0.43% active. AID 504454;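 active means response above a set limit, near 3 SD of response in nonfluorescent compounds, cut at about 42% in these data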
PP1 inh: PP1-alpha (human) inhibition in PP5 counter-screen. P62136. purified PP1alpha, OMFP fluorescence. inhibition, % at 6.7 µM. 320,000 tested, 0.9% active;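 active means inhibition above the mean inhibition of all tested compounds plus 3 SD, computed separately for each screening campaign, cut at about 15% in these data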
GRK2 aptamer HTS: human GRK2 inhibition via aptamer displacement. 330,000 tested, 0.59% active. AID 488847. bead flow cytometry, FAM-aptamer displacement from GRK2. P25098. inhibition of aptamer binding, % at 10 µM;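 active means inhibition of aptamer binding above 40%, roughly 3 SD of noise, on plates passing a quality check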;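 further: median bead fluorescence of bound FAM aptamer so fluorescent compounds give negative values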
Target sequence (P25098 whole entry, looked up): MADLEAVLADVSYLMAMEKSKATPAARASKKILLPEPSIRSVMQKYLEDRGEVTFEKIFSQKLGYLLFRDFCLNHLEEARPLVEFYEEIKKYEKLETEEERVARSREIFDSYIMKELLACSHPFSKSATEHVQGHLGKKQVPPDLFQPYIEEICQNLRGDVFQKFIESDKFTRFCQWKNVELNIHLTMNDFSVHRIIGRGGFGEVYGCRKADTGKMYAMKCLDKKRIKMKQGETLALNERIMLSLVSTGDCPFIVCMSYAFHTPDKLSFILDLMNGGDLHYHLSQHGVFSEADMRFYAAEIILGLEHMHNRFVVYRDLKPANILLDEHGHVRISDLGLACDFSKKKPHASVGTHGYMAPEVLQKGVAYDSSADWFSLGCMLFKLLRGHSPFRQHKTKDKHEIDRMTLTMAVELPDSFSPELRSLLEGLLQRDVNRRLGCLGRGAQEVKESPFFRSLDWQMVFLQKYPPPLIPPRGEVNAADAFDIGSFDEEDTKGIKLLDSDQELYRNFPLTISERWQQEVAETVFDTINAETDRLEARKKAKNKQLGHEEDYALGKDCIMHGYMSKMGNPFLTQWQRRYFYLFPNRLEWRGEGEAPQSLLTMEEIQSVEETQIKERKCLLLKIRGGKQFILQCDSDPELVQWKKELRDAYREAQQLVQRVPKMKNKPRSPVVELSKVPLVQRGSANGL
Exocytosis inh: lytic granule exocytosis inhibition | 360,000 tested, 0.66% active | inhibition, % at 10 µM | TALL-104 LAMP-1 surface exposure, flow cytometry; cells stimulated with thapsigargin and PMA;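 active means inhibition above about 55%, limit read from the data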
NadD inh: NadD (S. aureus) enzyme inhibition; 360,000 tested, 0.78% active; inhibition, % at 20 µM; purified NadD enzyme, colorimetric absorbance read-out; in the data active means inhibition above about 26%
A number is an active result; – = inactive; · = not tested or not shown. This is a sample that favours compounds with a hit; in the whole collection about 2.9% have one here.

SMILES	B2AR ag	PP1 inh	GRK2 aptamer HTS	Exocytosis inh	NadD inh
Cc1nc2ccc(NC(=O)c3cc([N+](=O)[O-])cc([N+](=O)[O-])c3Cl)cc2s1	–	–	–	–	34
Cc1cc(N2C(=O)C(O)=C(C(=O)c3cc4ccccc4o3)C2c2cccc(Br)c2)no1 (configuration not stated)	–	37	–	–	–
CCC1=NN2C(=N)/C(=C\c3ccc(OCCOc4ccccc4OC)cc3)C(=O)N=C2S1	–	–	–	–	25
Cc1ccc(S(=O)(=O)N2C(=O)[C@@H]3Cc4ccccc4CN3C2=O)cc1	–	·	·	–	–
CCOC1=CC2=C(C(=O)C(Cl)=CC2=O)[C@@H]2CN(S(=O)(=O)c3ccc(C)cc3)[C@@H](c3ccccc3)[C@H]12	·	·	·	98	37
O=C1C(Cl)=C(Nc2ccccc2)C(=O)c2ccccc21	–	–	–	–	–
Cc1nc(NC(=O)c2ccccc2)sc1-c1csc(NCc2ccco2)n1	–	–	–	–	47
CC(=O)c1ccc(NC(=O)c2cnsn2)cc1	–	–	–	–	–
CC(=O)c1cccc(NC(=O)/C=C/c2ccc(S(=O)(=O)N3CCOCC3)cc2)c1	–	·	96.0	–	–
COC(=O)/C=C1\N/C(=N\c2nc(C)cc(C)n2)N(c2ccc(C)c(C)c2)C1=O	–	–	–	–	–
COc1ccc(NC(=O)C(=O)NCC(c2ccco2)N2CCc3ccccc32)cc1 (configuration not stated)	–	–	–	–	–
CCN(CC)C(=O)[C@H]1CC(CC(=O)NCC23CC4CC(CC(C4)C2)C3)C(=O)N2CCc3c([nH]c4ccc(OC)cc34)[C@]12C (some centres not stated)	–	·	44	–	–
Cc1c(C(=O)NCc2cccc(C(F)(F)F)c2)sc(=O)n1Cc1cccc(F)c1	·	·	·	–	–
COc1ccccc1-c1cc(C(F)(F)F)nc(N2CCCC2)n1	–	–	–	–	–
Cc1ccc(C(=O)Nc2nc(-c3ccco3)c(-c3ccco3)s2)o1	–	·	·	–	31
O=C(O)Cc1ccc(N2N=C(c3ccccc3)CC2=O)cc1	·	·	·	–	–
Nc1ccccc1N=Cc1ccc(-c2cccc(Cl)c2)o1	–	–	–	96.5	–
COc1ccc(CCNC(=O)Nc2ccc3nc([C@@H]4O[C@H](CO)[C@@H](O)[C@H](O)[C@H]4O)[nH]c3c2)cc1Br	·	·	·	–	–
O=C(Cn1cc(C(=O)c2cccs2)c2ccccc21)NCC1CCCO1 (configuration not stated)	–	–	–	–	–
CC(=O)c1cc(F)c(N2CCN(C(=O)COc3ccccc3F)CC2)cc1C	–	–	–	–	–
COc1ccccc1-c1cc(C(F)(F)F)nc(S(C)(=O)=O)n1	58.0	–	–	–	–
CC1(C2CC2)NC(=O)N(CC(=O)N2CCN(c3ccccc3Cl)CC2)C1=O (configuration not stated)	–	·	·	–	–
O=C(N/N=C/c1ccco1)c1cc(-c2ccccc2)n[nH]1	–	–	–	–	–
CCCCCCC(=O)N(O)C1CC(=O)N(c2ccc(C)cc2)C1=O (configuration not stated)	–	–	–	–	–
COCCNCc1cc(C)n(-c2cc(S(=O)(=O)N3CCOCC3)ccc2N2CCCC2)c1C	–	·	·	–	–
SMILES	B2AR ag	PP1 inh	GRK2 aptamer HTS	Exocytosis inh	NadD inh
Cc1cccc2c1N(CCCOc1ccccc1)C(=O)C2=O	–	17	–	–	–
C[C@@H]1O[C@@H](O[C@@H]2C(=O)c3c(O)cc(O)cc3O[C@H]2c2ccc(O)c(O)c2)[C@H](O)[C@H](O)[C@H]1O	–	–	–	–	–
O=C(C[C@H]1C/C=C\C[C@H](NC(=O)OCC2c3ccccc3-c3ccccc32)C(=O)OC[C@H]2CCCN2C1=O)NCCO	–	·	–	59	–
COc1ccc(/C=C2/SC(=S)N(NS(=O)(=O)c3ccccc3)C2=O)cc1	–	–	–	–	–
O=C1C=CC(=O)c2c(O)c(N3CCN(CCO)CC3)c(Cl)c(O)c21	99.7	·	·	–	49.6
CCN(CC)C(=O)Cn1cnc2sc(C(=O)Nc3cc(OC)c(OC)c(OC)c3)c(C)c2c1=O	–	15	–	–	–
COc1ccc(-c2cn3c(C)c(C(=O)N4CCN(c5ccccc5F)CC4)sc3n2)cc1	–	–	–	–	–
Cc1ccc(C(=O)N/C(=C\c2ccc([N+](=O)[O-])cc2)C(=O)NCCc2ccccc2)cc1	–	16.6	–	–	–
C=C(CC[C@@H](O)C(C)(C)O)[C@H]1CC[C@]2(C)[C@@H]1CCC1[C@@]3(C)CC[C@H](O)C(C)(C)C3CC[C@]12C (some centres not stated)	–	·	–	–	–
Nc1c(C(=O)NCC2CCCO2)sc2nc3c(c(-c4ccco4)c12)CC/C3=C\c1ccco1 (configuration not stated)	–	·	·	–	93
COc1ccccc1NNC(=O)C(O)(c1ccccc1)c1ccccc1	–	–	–	104	–
N[C@@H](Cc1cc(I)c(Oc2cc(I)c(O)c(I)c2)c(I)c1)C(=O)O	·	16.5	–	·	·
O=C1/C(=C/c2ccc(N3CCOCC3)o2)SC(=Nc2ccccc2)N1CCc1c[nH]c2ccccc12	–	34.4	–	75.2	40.1
COc1ccc(NC(=O)Nc2nnc(-c3ccccc3SCc3ccccc3)s2)cc1	–	18.5	–	–	–
Cc1ccc2cc(CCNS(=O)(=O)c3ccc(F)cc3)c(=O)[nH]c2c1C	43.1	–	–	–	–
Cc1ccc2nc3cc([N+](=O)[O-])cc([N+](=O)[O-])c3cc2c1	59	·	·	63	–
COc1ccc(C2C/C(=N\O)C(C)(C)O2)cc1 (configuration not stated)	–	17.1	–	–	–
COc1ccc(Cl)cc1-n1c(=S)sc2c(=O)[nH]c(SCC(=O)C(C)(C)C)nc21	–	17	–	–	–
Oc1ccc(CN2CCc3ccccc3C2)c2cccnc12	–	15	–	–	–
CN(C(=O)Cn1cc([N+](=O)[O-])ccc1=O)C1CCCCC1	–	–	–	–	–
N#CCc1c(C#N)c(N)nc(Nc2ccccc2)c1C#N	–	–	–	–	–
CN(C)c1ccc(-c2nn3c(-c4ccccc4Cl)nnc3s2)cc1	–	16	–	–	–
COc1ccc(NC(=O)N(C2CCCCC2)C(C)c2ccco2)c(OC)c1 (configuration not stated)	–	–	–	–	–
O=C(Nc1ccc(N2CCCC2)cc1)c1ccc(Br)o1	–	–	–	–	44
COc1ccc(C(C)NS(=O)(=O)Cc2ccccc2)cc1 (configuration not stated)	–	–	–	–	–
CCOc1ccc2nc(NC(=O)CN3C(=O)C4CCCCC4C3=O)sc2c1 (configuration not stated)	–	–	–	–	–
